Data on eight compounds can be found in PubChem BioAssay (NCI).

Holding throughout (assay): NCI-60 one-dose screen, 48 h (100 = growth as untreated, 0 = no growth, -100 = all killed)
Common to all, as to conditions: 10 µM unless noted

Test [1] deals with SR leukemia.
In test [2] the test system is RPMI-8226 leukemia.
For test [3], the system named is OVCAR-8 ovarian.
Test [4] relates to OVCAR-5 ovarian.
In test [5] the test system is OVCAR-4 ovarian.
For test [6], the system named is SK-OV-3 ovarian.
Test [7] concerns IGROV1 ovarian.
For test [8], the system named is OVCAR-3 ovarian.
In test [9] the test system is HS 578T breast.
Test [10] deals with NCI/ADR-RES ovarian.
Test [11] relates to T-47D breast.
In test [12] the test system is BT-549 breast.
The subject of test [13] is MDA-MB-435 melanoma.
Test [14] relates to SW-620 colon.
For test [15], the system named is MCF7 breast.
The subject of test [16] is HCT-116 colon.
For test [17], the system named is HCC-2998 colon.
Test [18] deals with KM12 colon.

Compounds without any hit were thinned out: in the full panel of roughly 83,000, 20% have a hit.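 Activity criterion: percent growth below 10, measured after cells in 96-well plates were exposed to a single compound concentration for 48 hours.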 Values without a mark were called inactive. The source made the active and inactive calls.

Turning to `CCNC(=O)Oc1ccc(/C(=C(/C)c2ccc(Cl)cc2)c2ccc(OCCN(C)C)cc2)cc1`, the growth in [1] is 42.4%; in test [2], 19.3%; in test [3] it was 87.9%; in [4], 84.9%; in [5] it was 71.6%; in [6], 94.2%. For the same compound, the growth is 64.4% in [7]; 77.8% in [8]; 80.8% in test [9]; 74.9% in [10]; 54.8% in test [11]; 77% in test [12]. Further, the growth in [13] is 91.6%; in test [14], 82.2%; in test [15], 18.1%; in test [16], 43%; in test [17] it was 81.2%; in [18], 89.8%.
For the compound `CCOC(=O)c1c(NC(=O)c2cccc(C(F)(F)F)c2)sc2c(CN3CCN(C)CC3)c(O)ccc12`, the growth in test [1] was 23.5%; in test [2] it was -28.8% (active); in test [3], -35.2% (active); in [4] it was -77.9% (active); in [5], 26.8%; in [6] it was 97.3%. Also, the growth in test [7] is -86.1% (active); in test [8], 65.6%; in [9], 76.3%; in test [10], -38.2% (active); in [11], 21%; in test [12], 102%. Moreover, the growth in test [13] is -81.5% (active); in test [14], -66.4% (active); in [15] it was -85.4% (active); in [16], -82.6% (active); in [17], -36.6% (active); in test [18] it was -75.2% (active).
As to `COc1cc([C@H]2OC[C@H]3[C@@H]2CO[C@@H]3c2ccc(O)c(OC)c2)ccc1O`, the growth in test [1] is 67.3%; in test [2] it was 72.1%; in test [3], 84.2%; in [4] it was 86.6%; in test [5], 96.6%; in test [6], 69%. Besides, the growth in test [7] is 69.9%; in [8], 96.8%; in test [9] it was 107%; in test [10], 85.7%; in test [11], 97.2%; in [12], 68.5%. Besides, the growth in test [13] is 107%; in test [14], 107%; in test [15], 96.1%; in test [16] it was 92.8%; in [17] it was 96%; in [18], 90.6%.
Regarding `CCOC(=O)c1c(NCC(=O)Nc2cccc([N+](=O)[O-])c2)sc2c1CCCC2`, the growth was 11.7% in test [1]; -10.7% (active) in [2]; -18.2% (active) in test [3]; -45.6% (active) in [4]; -45.2% (active) in test [5]; -67.3% (active) in test [6]. Further, the growth in [7] is -19.6% (active); in test [8] it was -39.7% (active); in [9], -14.8% (active); in [10], -36.7% (active); in test [11], -28.2% (active); in test [12], -57.3% (active). Further, the growth in [13] is -91.5% (active); in [14], -2.82% (active); in test [15] it was -12.8% (active); in [16], -21% (active); in test [17], -76.5% (active); in test [18] it was -20.4% (active).
As to `Oc1ccc(-c2nnc(SCc3ccc(O)c4ncccc34)o2)cc1`, the growth in test [1] was 37.4%; in test [2], 4.27% (active); in test [3], 15.9%; in test [4] it was 27.1%; in test [5] it was 9.9% (active); in test [6] it was -3.56% (active). Also, the growth in test [7] was 3.93% (active); in test [8], 6.01% (active); in test [9], -0.346% (active); in [10], 7.18% (active); in test [11], 11.1%; in test [12] it was 12.8%. Also, the growth is 12.3% in test [13]; 16.3% in test [14]; 2.57% (active) in [15]; 7.61% (active) in test [16]; 22.5% in test [17]; 9.65% (active) in test [18].
In the case of `CC(C)C[C@H]1C(=O)O[C@H](C(C)C)C(=O)N(C)[C@@H](C(C)C)C(=O)O[C@H](C(C)C)C(=O)N(C)[C@@H](C(C)C)C(=O)O[C@H](C(C)C)C(=O)N1C`, the growth in test [1] was 14.4%; in [2], -11.1% (active); in test [3] it was 16%; in test [4], 17.7%; in [5], 18.3%; in [6] it was -9.29% (active). The growth in test [7] was 37%; in [8] it was 17.6%; in test [9], 38.2%; in [10], -1.7% (active); in [11] it was 6.43% (active); in test [12], 17.6%. In addition, the growth in [13] is 21.9%; in test [14] it was 18.2%; in test [15], 13.8%; in test [16], 9.58% (active); in test [17], 23.1%; in test [18], 16.6%.
In the case of `Nc1ccc(-c2nnc(SCc3ccc(O)c4ncccc34)o2)cc1`, the growth is 18.8% in [1]; -9.68% (active) in [2]; 8.94% (active) in test [3]; 25% in [4]; -1.57% (active) in test [5]; -15.3% (active) in [6]. The growth in test [7] was 0.429% (active); in test [8], 7.75% (active); in [9] it was -12.6% (active); in [10], -9.89% (active); in test [11] it was -19.7% (active); in test [12] it was -11.7% (active). Moreover, the growth in test [13] was 7.57% (active); in [14], 5.51% (active); in test [15], 2.52% (active); in [16] it was 0.176% (active); in [17] it was 14.3%; in [18] it was 0.48% (active).
As to `CN1CCN(c2ccc3c(c2)nc(NNC(=O)c2ccncn2)c2cccn23)CC1`, the growth in test [1] was 14.9%; in [2], 24.5%; in test [3], 21.8%; in test [4], 54%; in [5] it was 36.4%; in [6], 25%. Further, the growth in [7] is 22.4%; in [8], 38%; in [9], 71.3%; in test [10], 18.8%; in test [11] it was 32.7%; in test [12], 45.2%. Besides, the growth in test [13] is 27.5%; in test [14] it was 22.8%; in test [15], 17.6%; in test [16] it was 23.6%; in test [17] it was 22.3%; in test [18], 17.4%.
